High-throughput results (PubChem BioAssay)
G9a block – G9a (human) methyltransferase inhibition; 350,000 compounds, 8.8% hits; Potency, µM (top dose mostly 102 µM), most hits filed as inhibitors; G9a H3K9 monomethylation, AlphaScreen, 2 h; AID 504332; also: nearly all actives have a fitted effect of over 75% in size
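G9a (20 nM) preincubated 15 min RT with compounds, then 500 nM biotinylated H3K9 peptide and 20 uM SAM added; 2 h RT reaction. Monomethyl-H3K9 product detected by AlphaScreen with anti-H3K9me1 antibody, streptavidin donor and anti-rabbit IgG acceptor beads.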
HP1b chromo inh – inhibitors of HP1-beta chromodomain binding to methylated histone tails | Potency, µM (doses to about 114 µM), usual class: inhibitors | P83916 | AlphaScreen HP1-beta / biotin-H3K9me3 peptide binding | 390,000 compounds, 0.56% hits; also: nearly all actives have a fitted effect of over 70% in size
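Compound inhibition of the preformed complex between 50 nM HP1-beta and 50 nM biotinylated H3K9me3 peptide was read by AlphaScreen. Buffer was PBS pH 7.4 with 0.01% Tween-20. Incubations ran 30 min at room temperature, with 10 ug/mL donor/acceptor beads.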
BAZ2B inh – BAZ2B (human) inhibition. Q9UIF8. AlphaScreen BAZ2B-H3K14Ac peptide displacement. Potency, µM (highest dose often 114 µM), hits mostly inhibitors. 360,000 compounds, 4.4% hits. AID 504333; also: nearly all actives have a fitted effect of over 60% in size
Target sequence (Q9UIF8 whole entry, looked up): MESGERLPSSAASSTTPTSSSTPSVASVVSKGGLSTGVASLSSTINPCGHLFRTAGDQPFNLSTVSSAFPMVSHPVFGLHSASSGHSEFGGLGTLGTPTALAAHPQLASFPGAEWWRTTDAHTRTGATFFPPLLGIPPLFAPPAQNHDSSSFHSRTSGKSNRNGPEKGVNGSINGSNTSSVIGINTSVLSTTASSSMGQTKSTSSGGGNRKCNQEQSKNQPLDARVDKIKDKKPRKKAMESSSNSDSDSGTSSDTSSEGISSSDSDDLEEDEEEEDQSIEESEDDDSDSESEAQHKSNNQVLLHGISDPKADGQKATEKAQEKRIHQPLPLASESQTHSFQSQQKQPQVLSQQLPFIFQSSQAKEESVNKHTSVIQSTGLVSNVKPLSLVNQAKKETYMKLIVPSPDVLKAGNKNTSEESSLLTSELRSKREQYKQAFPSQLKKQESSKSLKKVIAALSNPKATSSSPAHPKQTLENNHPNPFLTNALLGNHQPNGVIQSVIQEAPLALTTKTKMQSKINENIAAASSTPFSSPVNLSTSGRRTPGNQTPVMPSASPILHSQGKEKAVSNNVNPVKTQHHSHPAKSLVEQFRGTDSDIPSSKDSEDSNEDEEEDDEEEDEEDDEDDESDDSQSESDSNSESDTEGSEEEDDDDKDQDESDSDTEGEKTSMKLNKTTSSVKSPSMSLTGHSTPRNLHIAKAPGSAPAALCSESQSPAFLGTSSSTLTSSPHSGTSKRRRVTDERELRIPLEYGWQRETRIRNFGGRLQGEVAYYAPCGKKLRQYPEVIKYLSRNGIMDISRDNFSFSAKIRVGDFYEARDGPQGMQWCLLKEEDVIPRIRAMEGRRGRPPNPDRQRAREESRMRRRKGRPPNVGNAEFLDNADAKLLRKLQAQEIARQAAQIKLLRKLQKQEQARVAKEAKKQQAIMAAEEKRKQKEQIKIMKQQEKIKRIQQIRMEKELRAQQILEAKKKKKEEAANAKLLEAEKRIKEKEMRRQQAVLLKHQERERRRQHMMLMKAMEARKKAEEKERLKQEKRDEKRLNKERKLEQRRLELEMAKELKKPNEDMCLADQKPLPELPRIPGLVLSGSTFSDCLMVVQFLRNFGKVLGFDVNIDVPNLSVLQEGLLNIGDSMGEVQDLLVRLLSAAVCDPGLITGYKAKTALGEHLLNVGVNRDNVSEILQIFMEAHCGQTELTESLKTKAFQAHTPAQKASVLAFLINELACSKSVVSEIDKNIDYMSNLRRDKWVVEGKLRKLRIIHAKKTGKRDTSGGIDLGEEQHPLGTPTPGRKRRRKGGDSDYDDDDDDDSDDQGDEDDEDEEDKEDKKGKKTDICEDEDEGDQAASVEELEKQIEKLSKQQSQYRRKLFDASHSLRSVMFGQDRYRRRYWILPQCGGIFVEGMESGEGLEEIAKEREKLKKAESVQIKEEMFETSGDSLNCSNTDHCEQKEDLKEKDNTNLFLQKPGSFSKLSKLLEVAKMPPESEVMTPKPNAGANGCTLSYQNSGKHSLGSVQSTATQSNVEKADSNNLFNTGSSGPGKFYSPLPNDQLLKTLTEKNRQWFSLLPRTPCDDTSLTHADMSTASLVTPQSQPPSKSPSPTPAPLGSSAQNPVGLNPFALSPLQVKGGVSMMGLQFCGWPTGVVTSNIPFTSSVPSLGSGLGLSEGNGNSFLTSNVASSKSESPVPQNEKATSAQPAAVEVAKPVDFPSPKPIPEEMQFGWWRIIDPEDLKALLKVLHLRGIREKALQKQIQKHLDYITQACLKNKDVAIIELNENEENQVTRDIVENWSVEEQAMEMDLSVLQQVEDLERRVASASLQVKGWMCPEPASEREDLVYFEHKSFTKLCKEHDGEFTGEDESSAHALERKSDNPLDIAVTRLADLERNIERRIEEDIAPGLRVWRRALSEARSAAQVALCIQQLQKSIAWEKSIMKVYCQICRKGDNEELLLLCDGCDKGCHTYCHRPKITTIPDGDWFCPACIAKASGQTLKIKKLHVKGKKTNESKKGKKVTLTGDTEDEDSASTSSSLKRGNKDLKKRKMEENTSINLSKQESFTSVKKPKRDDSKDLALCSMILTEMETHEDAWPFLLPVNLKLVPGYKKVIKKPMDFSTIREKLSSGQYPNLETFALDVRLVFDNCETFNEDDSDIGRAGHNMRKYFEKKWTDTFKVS
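Multi-concentration screen (max 110 uM) measuring displacement of acetylated histone H3 peptide from BAZ2B by AlphaScreen, using 50 nM protein, 50 nM peptide and 10 ug/mL streptavidin donor plus Ni-chelate acceptor beads.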
JMJD2A Tudor inh – JMJD2A Tudor domain (human) inhibition; O75164; AlphaScreen JMJD2A-Tudor / H3K4me3 peptide binding; Potency, µM (top dose mostly 114 µM), hits mostly inhibitors; 390,000 compounds, 4.4% hits; AID 504339; also: nearly all actives have a fitted effect of over 50% in size
Sfp inh – inhibitors of Bacillus subtilis Sfp phosphopantetheinyl transferase; AID 1490; Q9F4F7; Potency, µM, most hits filed as inhibitors; Biochemical Sfp PPTase activity, qHTS; 310,000 compounds, 3.5% hits;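 also: the enzyme is Sfp with the accession as filed and its product quenches rhodamine fluorescence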
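Buffer: 50 mM Hepes-Na pH 7.6, 10 mM MgCl2, 0.01% Nonidet P-40, 0.01% BSA. Enzyme 15 nM, pre-exposed to compound 15 min; substrates then added and fluorescence change tracked over 30 min.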
Numbers stand for hits; – = inactive; ? = inconclusive; · = not tested or not shown; ! = not confirmed by another sample; [ ] = dose if it differs, or a comment. Rows were chosen to be rich in hits. Some 12% of all compounds tested hit in one or more screens of this group. Calls follow the shape of the dose curve; as a rule, active = well fitted curve in the direction sought with a large enough effect; inconclusive = small, poorly fitted or top-dose-only effect, or another doubt; inactive = no such curve, though single readings can be large; an effect the other way counts as inactive or inconclusive.

SMILES	G9a block	HP1b chromo inh	BAZ2B inh	JMJD2A Tudor inh	Sfp inh
CCOC(=O)/C=C1\CN(CCC(C)C)S(=O)(=O)c2ccccc21	35µM	–	–	–	–
Cc1cc(C(=O)Nc2ccccc2C(=O)O)ccc1NC(=O)COc1ccccc1Cl	22µM	–	–	–	–
CCc1ccc(OCC(=O)Nc2ncn[nH]2)c(Br)c1	–	–	89µM	–	·
Nc1ccc(/C=C/c2ccc(N)cc2S(=O)(=O)O)c(S(=O)(=O)O)c1	?	·	·	·	–
CCOc1ccc(C(=O)NCc2ccco2)cc1OCC	–	–	–	–	–
CC1(C)OC(C)(C)/C(=C/Nc2ccc(O)cc2)C1=O	8.91µM	–	?	?	?
CCOCCCNCc1cc(Br)ccc1OCc1ccccc1	?	–	–	–	?
NC(=O)C1CCN(CC(O)COc2ccc(-c3ccccc3)cc2)CC1 (configuration not stated)	–	–	–	–	–
Cc1cc(NC(=O)CSc2nnc3ccc(-c4ccc(F)cc4)nn23)no1	50.1µM	–	–	–	·
Cn1c(CNC(=O)CSc2n[nH]c(-c3ccccc3Cl)n2)nc2ccccc21	28µM	–	–	–	·
Cc1ccc(O)c(C(=O)/C=C/c2ccc3c(c2)OCCO3)c1	25.1µM	?	28.2µM	28.2µM	–
COc1ccc(-c2c(-c3cc(OC)cc(OC)c3)n(C)c3ccc(Br)cc23)cc1	–[2.33 µM]	–	–	–	·
Cc1nn(C)cc1C(=O)NNC(=S)Nc1ccccc1	?	–	–	–	–
CCc1ccc2nc(SCC(=O)N3CC(=O)Nc4ccccc43)c(C#N)cc2c1	–	?	–	50µM	–
CSCCC1Nc2ccc(S(=O)(=O)N3CCOCC3)cc2NC1=O (configuration not stated)	3.2µM	–	·	–	–
CC1=NOC(=O)/C1=C\c1ccc2c(c1)OCO2	?	–	?	–	–
C/C(N)=C(/C#N)C(=O)CSc1nnc(Nc2cccc(C)c2)s1	?	–	?	79µM!	–
COc1cc2c(cc1OC)C(c1ccccc1O)NCC2 (configuration not stated)	?	–	–	–	–
COc1ccc(C(c2nnnn2CC2CCCO2)N2CCN(c3ccc(F)cc3)CC2)cc1 (configuration not stated)	–[12.7 µM]	–	56.2µM	–[11.4 µM]	–
COc1ccc(NS(=O)(=O)c2ccc3[nH]c4c(c3c2)CCCC4)cc1OC	11.2µM	?	?	44.7µM	·
Cc1cccc(/C=N/NC(=O)c2ccc3c(c2)OCCO3)c1O	–	·	20µM	·	–
COc1cc(NC(=O)COc2c(C)cc(C)cc2[N+](=O)[O-])c(OC)cc1Cl	–	–	–	–	50µM
O=C(Nc1ccc2c(c1)OCCO2)c1ccc2nccnc2c1	–	–	–	–	–
COc1ccc(Nc2nc(-c3cccs3)cs2)c(OC)c1	11µM	50µM	32µM	2.5µM	?
COc1cc(C(C[N+](=O)[O-])c2c(C)[nH]c3ccccc23)ccc1O (configuration not stated)	?	–	40µM	?	–
SMILES	G9a block	HP1b chromo inh	BAZ2B inh	JMJD2A Tudor inh	Sfp inh
CC(C)NC(=O)c1cnc2sc(N3CCCCCC3)nn2c1=O	–	–	–	–	·
CCn1nc(C)cc1C(=O)N(C)C1CCCN(Cc2ccccc2F)C1 (configuration not stated)	–	–	–	–	–
O=C(C1CCN(S(=O)(=O)c2cccs2)CC1)N1CCN(c2ccccc2F)CC1	–	–	–	–	·
COc1ccccc1/C=N/NC(=O)c1c(-c2ccccc2)noc1C	–[12.7 µM]	–	–	–	–
NC(N)=NS(=O)(=O)c1ccc(NC(=S)NC(=O)c2ccncc2)cc1	–	?	–	–	50µM
Cc1ccc(C)c(-c2nn(-c3cc(N4CCN(CCO)CC4)ccc3[N+](=O)[O-])c(=O)c3ccccc23)c1	40µM	?	45µM	35µM	–
CN(C(=O)COC(=O)C1CCN(S(=O)(=O)c2c(Cl)cccc2Cl)CC1)c1ccccc1	–	–	–	–	·
COc1ccc2c(c1)CC/C(=C\c1ccc(OC)c(Cn3nc(C)cc3C)c1)C2=O	?	–	?	89µM	35µM
COC(=O)Nc1ccc(S(=O)(=O)N2CCCC(C(=O)NCC3CCCO3)C2)cc1 (configuration not stated)	·	–	·	–	·
CCCS(=O)(=O)N1CC(=O)N(c2ccccc2C)C(C)(C(=O)NC2CCCCC2)C1 (configuration not stated)	–	–	–	–	·
